Results filed as inconclusive are left out. A number with no mark means an inactive call. Active and inactive are the calls of the source. The call rests on the fitted dose curve.
On the % scale 0 is the no-effect control and ±100 the full control effect; potency means the concentration at half of the fitted maximal effect.

The target in this assay is Thyrotropin receptor (Homo sapiens) (UniProt P16473). As to the kind of experiment: qHTS assay to identify small molecule antagonists of the thyroid stimulating hormone receptor (TSHR) signaling pathway (AID 1259385). Further: nearly all actives have a fitted effect of over 20% in size. The note with it: TSHR-HEK293 cAMP HTRF, TSH-stimulated antagonist mode; series mostly up to 92.4 µM; activity change, negative = inhibition: at the top concentration. The source says: U.S. Tox21 Program National Center for Advancing Translational Sciences [NCATS] NIH Chemical Genomics Center [NCGC] U.S. Environmental Protection Agency [EPA] National Institutes of Environmental Health Sciences [NIEHS] National Toxicology Program [NTP] U.S. Food and Drug Administration [FDA] Tox21 Assay Overview: TSHR is the receptor for thyrotropin (thyroid stimulating hormone or TSH), a member of the glycoprotein hormone family. TSH is released by the anterior pituitary gland and is the main regulator of thyroid gland growth and development. Upon binding circulating thyrotropin, a G-protein signal cascade activates adenylyl cyclase and […] cAMP concentration is increased. cAMP is a key second messenger involved extensively in cellular signal transduction pathways associated with the majority of G-protein coupled receptors (GPCRs). The activation of these GPCRs by neurotransmitters, lipids, nucleotides, peptides and hormones results in the activation or the inhibition of plasma membrane-bound adenylate cyclase through heterotrimeric G-proteins. A cell-based TSHR assay can be used to screen chemical compounds that modulate TSHR either in agonist or antagonist mode.
Sequence of Thyrotropin receptor (Homo sapiens) (P16473 whole entry, looked up): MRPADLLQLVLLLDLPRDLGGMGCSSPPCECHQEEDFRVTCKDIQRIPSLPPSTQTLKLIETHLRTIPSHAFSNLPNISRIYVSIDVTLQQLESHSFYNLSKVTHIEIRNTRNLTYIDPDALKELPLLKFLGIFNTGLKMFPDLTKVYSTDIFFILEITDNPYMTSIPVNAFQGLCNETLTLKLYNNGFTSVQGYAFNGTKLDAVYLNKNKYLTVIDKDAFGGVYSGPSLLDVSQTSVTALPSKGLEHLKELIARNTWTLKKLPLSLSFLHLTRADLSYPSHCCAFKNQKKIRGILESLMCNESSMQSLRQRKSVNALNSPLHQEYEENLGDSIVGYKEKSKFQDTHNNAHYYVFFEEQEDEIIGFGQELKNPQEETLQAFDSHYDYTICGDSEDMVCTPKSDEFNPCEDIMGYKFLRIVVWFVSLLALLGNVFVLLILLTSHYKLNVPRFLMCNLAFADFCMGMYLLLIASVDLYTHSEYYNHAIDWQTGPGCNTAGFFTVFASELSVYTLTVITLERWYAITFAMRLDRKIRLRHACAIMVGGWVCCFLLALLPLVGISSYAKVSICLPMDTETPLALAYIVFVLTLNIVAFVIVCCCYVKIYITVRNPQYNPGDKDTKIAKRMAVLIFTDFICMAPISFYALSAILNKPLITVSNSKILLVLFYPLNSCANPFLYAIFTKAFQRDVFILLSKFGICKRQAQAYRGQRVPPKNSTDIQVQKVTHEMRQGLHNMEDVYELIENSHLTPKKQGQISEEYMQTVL
Tox21 Assay Protocol Summary: TSHR-Hek293 cells were dispensed at 800 cells/4uL/well in 1536-well white plates using a Multidrop dispenser. After the assay plates were incubated at a 37C/5% CO2 incubator for 18 hrs, 23 nL of compounds dissolved in DMSO, positive controls or DMSO only was transferred to the assay plate by a pin tool, followed by 1 ul medium containing Ro20-1724. For the antagonist mode screening, 1 uL of TSH was added on the top of the cell/compound mixtures to achieve a final agonist concentration of 1.5 ng/mL. After 30 min of incubation at room temperature, 2.5 ul/well of cAMP-d2 and 2.5 ul/well of anti-cAMP-cryptate were added respectively into the assay plates using a Flying Reagent Dispenser. The plates were incubated at room temperature for 1 hr. The fluorescence intensity in the plates was measured using an Envision plate reader. Each test compound was measured at 15 concentrations and in triplicates.
(qHTS replaces the single test concentration by a dilution series.)
In the case of `O=C1Cc2cc(CCN3CCN(c4nsc5ccccc45)CC3)c(Cl)cc2N1`, the “activity change, negative = inhibition” value was -0.148% [at 42.5 µM]. For `Oc1ccc2cc(SSc3ccc4cc(O)ccc4c3)ccc2c1`, the Potency result is “inactive”. In the case of `CCCCCCOC(=O)c1ccc(O)cc1`, the “activity change, negative = inhibition” value was -0.881%. In the case of `NC(=O)NS(=O)(=O)c1ccc(N)cc1`, the “activity change, negative = inhibition” value was 3.42% [at 42.5 µM]. For `Cc1cccc(S(=O)(=O)O)c1C`, the “activity change, negative = inhibition” value is 0.117%. For the molecule `NC(=O)CC[C@@H]1NC(=O)[C@H](Cc2ccccc2)NC(=O)[C@H](Cc2ccc(O)cc2)NC(=O)CCSSC[C@@H](C(=O)N2CCC[C@H]2C(=O)N[C@@H](CCCN=C(N)N)C(=O)NCC(N)=O)NC(=O)[C@H](CC(N)=O)NC1=O`, the “activity change, negative = inhibition” value is -0.254% [at 42.5 µM]. For `CC(C)(C)C(=O)OCOC(=O)[C@@H]1N2C(=O)[C@@H](NC(=O)[C@H](N)c3ccccc3)[C@H]2SC1(C)C`, the “activity change, negative = inhibition” value is -5.26% [at 42.5 µM]. Take `CCOC(=O)/C=C(C)/C=C/C=C(C)/C=C/c1c(C)cc(OC)c(C)c1C`: the “activity change, negative = inhibition” value is -4.4% [at 42.5 µM]. In the case of `O=c1cccccc1O`, the “activity change, negative = inhibition” value is -9.22%. Same read-out and setting: the result for `O=c1c(-c2ccccc2)c1-c1ccccc1` reads 1.37% [at 42.5 µM]; that for `O=C(Oc1cccc2cccnc12)c1ccccc1`, -0.947% [at 42.5 µM]; that for `CCCCCCCCCCC=O`, -0.286%.

In the case of `OCCN1CCN(CC/C=C2/c3ccccc3Sc3ccc(C(F)(F)F)cc32)CC1`, the “activity change, negative = inhibition” value is -4.61% [at 42.5 µM]. In the case of `Nc1c2ccccc2nc2ccccc12`, the “activity change, negative = inhibition” value is -2.56% [at 42.5 µM]. Take `CC/C(=C(\c1ccc(O)cc1)c1ccc(OCCN(C)C)cc1)c1ccccc1`: the Potency was 77.1 µM (active). On to `O=[N+]([O-])c1cc(Cl)c(Cl)c(Cl)c1Cl`, for which the “activity change, negative = inhibition” value is -2.69%.

For `CC(C)=CCOc1ccc(/C=C/C(=O)c2ccc(OCC=C(C)C)cc2OCC(=O)O)cc1`, the “activity change, negative = inhibition” value is -10.7% [at 42.5 µM]. `Clc1ccccc1C(c1ccccc1)(c1ccccc1)n1ccnc1`: the Potency was 54.5 µM (active). With `CS(=O)(=O)CCNCc1ccc(-c2ccc3ncnc(Nc4ccc(OCc5cccc(F)c5)c(Cl)c4)c3c2)o1`, the “activity change, negative = inhibition” value is -13.2% [at 42.5 µM]. Regarding `CN(C)[C@@H]1C(=O)C(C(N)=O)=C(O)[C@@]2(O)C(=O)C3=C(O)c4c(O)cccc4C[C@H]3C[C@@H]12`, the “activity change, negative = inhibition” value is 0.678% [at 42.5 µM].

As to `CCc1cc(Cc2cc(CC)c(N)c(CC)c2)cc(CC)c1N`, the “activity change, negative = inhibition” value is -7.18%.

As for `O=C(Nc1cccc(C(F)(F)F)c1)c1cc(Br)cc(Br)c1O`, the “activity change, negative = inhibition” value is 4.35%. With `ON=C1CCCC1`, the “activity change, negative = inhibition” value was 3.06%. On the same count and under the same terms, the value for `O=C(Nc1cccc(Cl)c1)OCC#CCCl` was -11.7%. As to `COc1cccc2c1C(=O)c1c(O)c3c(c(O)c1C2=O)C[C@@](O)(C(=O)CO)C[C@@H]3O[C@H]1C[C@H](N)[C@H](O[C@@H]2CCCCO2)[C@H](C)O1`, the “activity change, negative = inhibition” value was 1.25% [at 42.5 µM].

On to `O=C(O)c1ccc(Cl)c(Cl)c1`, for which the “activity change, negative = inhibition” value is 1.6%. As for `CC(NN)c1ccccc1` (stereo not given), the activity change, negative = inhibition was -2.3% [at 19 µM]. For `CCCCCOc1ccccc1/C(=C\SC)n1ccnc1`, the “activity change, negative = inhibition” value is 4.94% [at 42.5 µM]. As for `CCCCCCC[N+](CC)(CC)CCCCc1ccc(Cl)cc1`, the “activity change, negative = inhibition” value was -6.19% [at 42.5 µM]. Turning to `CN(C/C=C/C#CC(C)(C)C)Cc1cccc2ccccc12`, the “activity change, negative = inhibition” value was -5.89% [at 42.5 µM]. Turning to `CCCCN1C(=O)[C@@H]([C@H](O)C2CCCCC2)NC(=O)C12CCN(Cc1ccc(Oc3ccc(C(=O)O)cc3)cc1)CC2`, the “activity change, negative = inhibition” value is -1.61%.

As for `CCCCCCCCOC(=O)c1ccc(O)cc1`, the “activity change, negative = inhibition” value was 4.08%. Take `CC(C)(C)NC(=O)[C@@H]1C[C@@H]2CCCC[C@@H]2CN1C[C@@H](O)[C@H](Cc1ccccc1)NC(=O)[C@H](CC(N)=O)NC(=O)c1ccc2ccccc2n1`: the “activity change, negative = inhibition” value was 3.98%. `Cc1cc(O)c(C(C)(C)C)cc1C(C)(C)C`: the “activity change, negative = inhibition” value was -6.38%. Take `CC1=NC(C)OC1C` (stereo not given): the “activity change, negative = inhibition” value is 2.02%. For `Fc1ccc(C(c2ccc(F)cc2)N2CCN(C/C=C/c3ccccc3)CC2)cc1`, the “activity change, negative = inhibition” value was 0.142% [at 42.5 µM]. `O=C(NO)C1(NS(=O)(=O)c2ccc(Oc3ccc(F)cc3)cc2)CCOCC1`: the “activity change, negative = inhibition” value is -0.351%.

Take `Nc1ccc2c3c(cccc13)-c1ccccc1-2`: the “activity change, negative = inhibition” value is -8.11%. Consider `CCCCCCCCCCCCCCCS(=O)(=O)Oc1ccccc1`, for which the “activity change, negative = inhibition” value was -0.825% [at 42.5 µM].

On to `O=C(O)c1cc(O)c2c(c1)C(=O)c1cccc(O)c1C2=O`, for which the “activity change, negative = inhibition” value was -0.672%.

The values are drawn from PubChem BioAssay (Tox21).
